From PubChem BioAssay
ALOX12 inh: Primary qHTS assay for inhibitors of human arachidonate 12S-lipoxygenase (ALOX12): Round 2; 580,000 compounds, 1.1% hits; Potency, µM (highest dose often 108 µM), usual class: inhibitors; purified 12hLO, xylenol orange hydroperoxide absorbance; Polyunsaturated fatty acid lipoxygenase ALOX12 (Homo sapiens), P18054
Target sequence (P18054 whole entry, looked up): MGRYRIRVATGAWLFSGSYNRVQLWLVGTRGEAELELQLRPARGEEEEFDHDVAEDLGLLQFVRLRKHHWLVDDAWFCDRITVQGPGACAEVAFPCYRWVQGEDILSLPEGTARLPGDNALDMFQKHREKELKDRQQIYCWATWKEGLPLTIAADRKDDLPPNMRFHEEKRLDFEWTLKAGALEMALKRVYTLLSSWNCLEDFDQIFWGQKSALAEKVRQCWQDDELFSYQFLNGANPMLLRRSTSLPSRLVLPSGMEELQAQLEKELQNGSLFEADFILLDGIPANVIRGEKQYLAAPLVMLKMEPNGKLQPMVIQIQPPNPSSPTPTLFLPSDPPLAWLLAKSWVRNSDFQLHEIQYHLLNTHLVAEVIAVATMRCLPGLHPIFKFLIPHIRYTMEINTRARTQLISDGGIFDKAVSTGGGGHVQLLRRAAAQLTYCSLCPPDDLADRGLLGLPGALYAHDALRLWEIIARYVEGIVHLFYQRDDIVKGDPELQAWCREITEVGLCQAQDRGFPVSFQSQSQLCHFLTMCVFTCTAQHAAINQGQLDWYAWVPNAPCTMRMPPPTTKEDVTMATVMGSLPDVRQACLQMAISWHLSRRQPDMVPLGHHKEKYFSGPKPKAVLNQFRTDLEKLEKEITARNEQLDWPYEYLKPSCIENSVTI
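Hydroperoxide product was detected by ferrous iron/xylenol orange as the 573 to 405 nm absorbance ratio. Arachidonic acid at 40 uM (final) was turned over for 30 min at room temperature by 150 nM human 12hLO, pH 7.0 Hepes buffer, after 15 min compound preincubation.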
KCNH2 3.1 block: qHTS for Inhibitors of KCHN2 3.1: Mutant qHTS. Potassium voltage-gated channel subfamily H member 2, brain isoform KCNH2 3.1 (human). U2OS KCNH2 3.1, thallium flux FluxOr; stronger effect = lower value. activity change, % (tested at about 1.8 µM). 340,000 compounds, 0.95% hits. AID 720553, 2013;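 active = maximum activity change below -70%; inconclusive = maximum activity change from -70% to -50%; inactive = maximum activity change above -50%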;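 note: thallium influx rate constant from kinetic fluorescence after stimulation buffer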
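Kinetic fluorescence (2 min after stimulation buffer) measures Tl+ influx through KCNH2 3.1 expressed by viral transduction in U2OS cells; the rate constant is normalized against DMSO controls serving as positive and negative references.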
AT treatment: qHTS Assay for Identifying a Potential Treatment of Ataxia-Telangiectasia | F2112 A-T fibroblasts, KAP-1 phosphorylation AlphaLISA; neocarzinostatin DNA damage 30 min before lysis | Potency, µM (highest dose often 57.5 µM), most hits filed as activators | 320,000 compounds, 0.19% hits; note: nearly all actives have a fitted effect of over 45% in size
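hTERT-immortalized A-T patient fibroblasts (F2112), 500 cells/well in OPTI-MEM, 1% FBS, got compounds for 60 min, then NCS for 30 min at 37C. Lysates were then assayed for phospho-KAP-1 by AlphaLISA (anti-pKAP1 donor, anti-KAP1 acceptor beads), 6 hr at 25C.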
KCNH2 WT inh: qHTS for Inhibitors of KCHN2 3.1: Wildtype qHTS; Voltage-gated inwardly rectifying potassium channel KCNH2 (Homo sapiens), Q12809; U2OS, BacMam KCNH2, thallium flux FluxOr; stronger effect = lower value; activity change, % at 1.84 µM; 340,000 compounds, 0.37% hits; AID 720551, 2013;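 active = maximum activity change below -70%; inconclusive = maximum activity change between -70% and -50%; inactive = maximum activity change above -50%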
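U2OS cells transduced with wild-type KCNH2 virus are loaded with FluxOr dye for 45 min, and thallium flux is measured in kinetic reads before and after stimulation buffer. Rate constants are normalized to DMSO controls.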
Large screens that a line does not name were inactive. A selection: hits, their analogues and other compounds. The true share with any hit is near 1.8%. Unless noted, calls come from the whole dose curve; as a rule, active = well fitted curve in the direction sought with a large enough effect; inconclusive = small, poorly fitted or top-dose-only effect, or another doubt; inactive = no such curve, though single readings can be large; an effect the other way counts as inactive or inconclusive.

O=C(Nc1ccc(N2CCCCC2)c2ccncc12)C1CCN(C(=O)C2CC2)CC1	none (no result: KCNH2 3.1 block, AT treatment, KCNH2 WT inh)
Cc1cc(C(=O)NC(C)c2ccc(F)c(F)c2)c2cnn(C(C)C)c2n1 (stereo unspecified)	none (no result: KCNH2 3.1 block, AT treatment, KCNH2 WT inh)
COc1ccccc1/C=C(/NC(=O)c1ccccc1)C(=O)NCCCn1ccnc1	none
O=C(Nc1ccc(Cl)cc1C(F)(F)F)c1cccc(I)c1	none (no result: KCNH2 3.1 block, AT treatment, KCNH2 WT inh)
CCOc1ccc(NC(=O)OCCN2CCN(CCc3ccccc3)C(C)C2)cc1 (stereo unspecified)	KCNH2 3.1 block -96 (no result: AT treatment)
O=C(Nc1ccnn1C1CCN(C/C=C/c2ccccc2)CC1)c1ccccc1	KCNH2 3.1 block -91, KCNH2 WT inh -91
CC(C)(C)c1ccc(/C=N/NC(=O)Cc2ccccc2)cc1	none (no result: KCNH2 3.1 block, AT treatment, KCNH2 WT inh)
CN1CC(=O)N(C2CCCC2)Cc2c(NCc3ccc(F)cc3)ncnc21	none (no result: KCNH2 3.1 block, AT treatment, KCNH2 WT inh)
CCN(CC(=O)Nc1c(F)cccc1F)C(=O)CCc1nc2sc3c(c2c(=O)[nH]1)CCCC3	ALOX12 inh 14µM
Cc1cc(C(F)(F)F)c(C#N)c(=S)[nH]1	ALOX12 inh 16µM (no result: KCNH2 3.1 block, AT treatment, KCNH2 WT inh)
CC1C(=O)Nc2ccc(-c3csc(NC4CCCC4)n3)cc21 (stereo unspecified)	ALOX12 inh 16µM (no result: KCNH2 3.1 block, AT treatment, KCNH2 WT inh)
Nc1ccc(C(=O)OCC(=O)N2c3ccccc3Sc3ccccc32)cc1[N+](=O)[O-]	none
CC(C)c1ccc(/C=C(\NC(=O)c2ccccc2)C(=O)NCCCn2ccnc2)cc1	KCNH2 3.1 block -102
COc1ccc(CN2CCN(C(C)=O)CC2)cc1OC1CCN(C(=O)c2ccc3ccccc3n2)CC1	ALOX12 inh 28µM (no result: KCNH2 3.1 block, AT treatment, KCNH2 WT inh)
CC(C)C(=O)Nc1ccc2oc(-c3cncc(Br)c3)nc2c1	none (no result: KCNH2 3.1 block, AT treatment, KCNH2 WT inh)
CC(CO)Nc1ncnc2c1CN(C1CCCNC1)C(=O)CN2C (stereo unspecified)	none (no result: KCNH2 3.1 block, AT treatment, KCNH2 WT inh)
Cc1cccc(-c2cc3nc4c(c(NCc5ccco5)n3n2)CCCC4)c1	KCNH2 3.1 block -83, KCNH2 WT inh inconclusive
CCCC1CCC(c2ccc(C(C)=O)cc2)CC1 (stereo unspecified)	none (no result: KCNH2 3.1 block, AT treatment, KCNH2 WT inh)
O=C(NNC(=S)NC(=O)c1ccccc1[N+](=O)[O-])c1ccccc1Cl	ALOX12 inh inconclusive
COC(=O)[C@@]1(Sc2ccc(C)cc2)CC(=O)N[C@@H]1c1ccco1	ALOX12 inh 40µM (no result: KCNH2 3.1 block, AT treatment, KCNH2 WT inh)
COc1ccc(NC(=S)N/C(=N/S(=O)(=O)c2ccc(C)cc2)c2ccccc2)cc1	ALOX12 inh inconclusive
N#C/C(=C\c1ccc(O)c(O)c1)C(=O)Nc1ccccc1	ALOX12 inh 50µM
S=C(NC(=NCc1ccccc1)c1ccccc1)Nc1ccccc1	ALOX12 inh 14µM (no result: KCNH2 3.1 block, AT treatment, KCNH2 WT inh)
CC(C)c1ccccc1OCC(O)Cn1cnc2c1c(=O)n(C)c(=O)n2C (stereo unspecified)	none (no result: KCNH2 3.1 block, AT treatment, KCNH2 WT inh)
CN(CCOc1ccc(Cl)cc1)CC(=O)Nc1ccc(OC(F)F)cc1	KCNH2 3.1 block -85
O=C(O)c1ccc(N/C(=N\S(=O)(=O)c2ccc(Cl)cc2)c2ccccc2)cc1	none
COc1ccc(CN2CCC(n3nccc3NC(=O)c3cccc(F)c3)CC2)cc1O	KCNH2 3.1 block -110, KCNH2 WT inh -109
O=C(Nc1ccnn1C1CCN(C/C=C/c2ccccc2)CC1)c1cccc(F)c1	ALOX12 inh inconclusive, KCNH2 3.1 block -99, KCNH2 WT inh -92
O=C(NCCc1c[nH]c2ccccc12)c1ccc2c(c1)OCO2	none
CN1CC(=O)N(C2CCNCC2)Cc2c(NCCc3cccc(F)c3)ncnc21	ALOX12 inh 18µM (no result: KCNH2 3.1 block, AT treatment, KCNH2 WT inh)
CCOc1cccc2cc(C(=O)Nc3cc(C)on3)c(=O)oc12	KCNH2 3.1 block -77
Cn1c(SCC(=O)N2CCCC2)nc2ccccc21	none
CCC1(N2CCN(S(=O)(=O)c3ccc4c(c3)CCCC4)CC2)CCN(C(=O)C(C)C)C1 (stereo unspecified)	ALOX12 inh 22µM (no result: KCNH2 3.1 block, AT treatment, KCNH2 WT inh)
COc1ccc2c(CN3CCC(CO)CC3)cc(=O)oc2c1	none (no result: KCNH2 3.1 block, AT treatment, KCNH2 WT inh)
O/N=C1\CCC\C1=C/c1ccco1	ALOX12 inh inconclusive
O=C(Nc1ccnn1C1CCN(Cc2cccc(OCCO)c2)CC1)c1cccc(F)c1	none
O=C(Nc1ccnn1C1CCN(C2CCC2)CC1)c1ccccc1	none
COc1ccc(Br)cc1/C=C1\CCc2ccccc2C1=O	none (no result: KCNH2 3.1 block, AT treatment, KCNH2 WT inh)
Cc1ccc2c(Cl)c(Cc3ccccc3)c(=S)[nH]c2n1	ALOX12 inh 32µM (no result: AT treatment)
COc1ccc(CN2CCN(C(=O)c3cccc4ccccc34)CC2)cc1Br	ALOX12 inh 0.56µM
Cc1c(Cl)cccc1NC(=O)C1CCN(S(=O)(=O)c2ccc(N3CCCC3=O)cc2)CC1	none (no result: KCNH2 3.1 block, AT treatment, KCNH2 WT inh)
